Compound activity as filed in PubChem.
Vaccinia mCherry = inhibitors of vaccinia virus infection (mCherry reporter signal) | Potency, µM (doses to about 36.5 µM), actives largely listed as inhibitors | actives 0.63% (n = 310,000) | Vaccinia virus mCherry reporter infection, fluorescence; calls by dose curve; tested in A549 cells; further: nearly all actives have a fitted effect of over 35% in size
FMDV antiviral = foot and mouth disease virus antiviral activity | FMDV antiviral cell-based qHTS | Potency, µM (top dose mostly 57.9 µM), usual class: inhibitors | actives 1.2% (n = 410,000) | AID 1159524; calls by dose curve; tested in HEK293T cells; further: read-out not given here; nearly all actives have a fitted effect of over 45% in size
HCMV antiviral = inhibitors of human cytomegalovirus. AID 1259415. HFF cells, HCMV-luciferase reporter, 72 h; active compounds read low. actives 4.5% (n = 410,000). activity change, negative = inhibition, % at 57.5 µM; in the data active means activity change below about -60%; inconclusive means no clear call, values can overlap the other calls; inactive means above about -39%
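Cell-based, HFFs, 1000 cells/well, 16 h 37C; cpds in DMSO + HCMV-luc, MOI 1 PFU/cell; 72 h 37C; OneGlo luminescence after 5 min RT; norm. to buffer vs Salinomycin 10uM.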
VACV Venus inh = inhibitors of vaccinia virus (Venus reporter); Potency, µM (top dose mostly 36.5 µM), usual class: inhibitors; Vaccinia virus Venus reporter expression, fluorescence; actives 0.46% (n = 330,000); calls by dose curve; tested in A549 cells; further: nearly all actives have a fitted effect of over 30% in size
Marburg entry inh = inhibitors of Marburg virus binding or cell entry; Marburg virus pseudotyped entry inhibition, cell reporter; Potency, µM (highest dose often 37.8 µM), hits mostly inhibitors; actives 1.8% (n = 300,000); calls by dose curve; tested in HEK293 cells
Lassa entry inh = blocks Lassa virus binding to or entry into cells; Lassa virus pseudotype entry inhibition, cell reporter; Potency, µM (series often up to 37.9 µM), usual class: inhibitors; actives 1.2% (n = 300,000); AID 540256; calls by dose curve; tested in HEK293 cells; further: nearly all actives have a fitted effect of over 50% in size
Of the large screens only hits and unclear results are named; the others gave an inactive call; ! = not confirmed by another sample. An excerpt weighted towards active compounds, which were near 6.5% of everything screened.

O=C(Nc1ccc(Oc2ccccc2)cc1)c1ccc(F)c(S(=O)(=O)N2CCN(c3cccc(Cl)c3)CC2)c1	Vaccinia mCherry inconclusive, FMDV antiviral inconclusive, HCMV antiviral -70.3, Lassa entry inh inconclusive (no result: Marburg entry inh)
COC(=O)CCN(Cc1ccc(OC)cc1OC)S(=O)(=O)c1ccccc1Br	none (no result: Vaccinia mCherry, FMDV antiviral, VACV Venus inh, Marburg entry inh, Lassa entry inh)
COc1cc(/C=N/NC(=O)Cc2ccccc2)ccc1Oc1ccc([N+](=O)[O-])cc1[N+](=O)[O-]	HCMV antiviral -61.5 (no result: Vaccinia mCherry, VACV Venus inh)
CCc1cccc(NC(=O)CSc2nc3ccsc3c(=O)n2CC)c1	FMDV antiviral inconclusive, Marburg entry inh inconclusive, Lassa entry inh inconclusive
CC(=O)Oc1ccc2cc(-c3nc4c(s3)CCc3ccccc3-4)c(=O)oc2c1	none (no result: FMDV antiviral, HCMV antiviral, Marburg entry inh, Lassa entry inh)
COCCCNC(=O)c1ccc(Cn2c(=O)c3ccccc3n(Cc3ccccc3C)c2=O)cc1	Vaccinia mCherry inconclusive, HCMV antiviral -96!, VACV Venus inh inconclusive, Marburg entry inh inconclusive
Cc1ccc2nc(/C(C#N)=C\c3ccc(N4CCOCC4)o3)[nH]c2c1	Marburg entry inh inconclusive
Cc1ccc(C)c(N2CCN(c3nc4ccccc4n4nnnc34)CC2)c1	Marburg entry inh inconclusive
O=[N+]([O-])c1cc2c(cc1/C=N/n1c(-c3ccccn3)n[nH]c1=S)OCO2	none
COCC(=O)Nc1cc(C(=O)N2CC3CC4CC(C3)CC2C4)c2c(c1)nc(-c1ccncc1)n2C	none (no result: HCMV antiviral, Marburg entry inh, Lassa entry inh)
COc1ccc(/C=C/c2cc(C(=O)O)c3ccccc3n2)cc1	FMDV antiviral 2.8µM, Marburg entry inh inconclusive, Lassa entry inh inconclusive
CC(C)c1ccc(-c2nnc3n(CCc4ccccc4)c(=O)c4ccccc4n23)cc1	FMDV antiviral 28µM
O=C(NCCCN1CCOCC1)c1cnn(-c2ncc3c(n2)-c2ccccc2CC3)c1C1CC1	none (no result: HCMV antiviral, Marburg entry inh, Lassa entry inh)
O=C(CCn1c(=O)[nH]c2ccsc2c1=O)N1CCN(c2cccc(Cl)c2)CC1	FMDV antiviral inconclusive, Marburg entry inh inconclusive (no result: Vaccinia mCherry, VACV Venus inh)
C/C(=N\N1CCCCCC1)c1c(O)n(-c2ccc(C)cc2)c(=O)[nH]c1=O	Marburg entry inh inconclusive, Lassa entry inh inconclusive
CCCCCCN1C[C@H](O)[C@@H](n2cc(-c3ccc(F)cc3)nn2)C[C@H]1c1ccccc1	Lassa entry inh 16µM (no result: Vaccinia mCherry, FMDV antiviral, HCMV antiviral, VACV Venus inh, Marburg entry inh)
O=C(O)CC1S/C(=N\N=C2CCCCCCC2)N(c2ccccc2)C1=O (stereo unspecified)	HCMV antiviral -104
S=C(NCCSCc1ccc(Cl)cc1Cl)Nc1ccccc1	FMDV antiviral inconclusive, HCMV antiviral -62.0, VACV Venus inh inconclusive, Marburg entry inh inconclusive, Lassa entry inh inconclusive
CCCCn1c2c(cc(C(=O)OC)c1=O)C(=O)CCC2	none (no result: Marburg entry inh, Lassa entry inh)
Cc1ccc(SCC(=O)NCC2CCCO2)cc1 (stereo unspecified)	HCMV antiviral -93.4 (no result: Vaccinia mCherry, VACV Venus inh, Marburg entry inh, Lassa entry inh)
CCCN(Cc1cc2cc(C)ccc2[nH]c1=O)C(=O)c1cccc(Cl)c1	Lassa entry inh inconclusive
CCCC=CC1C(=O)[C@@H]2O[C@H]2C2(OCC(CC)(CC)CO2)C1CO (stereo partly specified)	none (no result: Vaccinia mCherry, FMDV antiviral, HCMV antiviral, VACV Venus inh, Lassa entry inh)
COc1ccc(N2CC3=C(C2=O)C(c2ccc(Br)cc2)NC(=O)N3C)cc1 (stereo unspecified)	HCMV antiviral -99, Lassa entry inh inconclusive
CCOc1ccc(CNC(=O)C2CCCN(S(=O)(=O)N(C)c3ccc(F)cc3)C2)cc1OC (stereo unspecified)	FMDV antiviral inconclusive (no result: Lassa entry inh)
CCc1ccc(CNC(=O)Cn2c(-c3cccs3)cc3cc(F)ccc32)cc1	HCMV antiviral -65.1, Marburg entry inh inconclusive
S=C(NCCSCc1ccc(Cl)c(Cl)c1)Nc1ccccc1	Marburg entry inh inconclusive, Lassa entry inh inconclusive
Cc1cc(Sc2ccc([N+](=O)[O-])cn2)ccc1Br	Marburg entry inh inconclusive
CCc1ccc(C(=O)c2cn(CC(=O)Nc3ccc(Cl)cc3)c3cc4c(cc3c2=O)OCO4)cc1	Marburg entry inh 4.5µM, Lassa entry inh inconclusive
COc1ccc(C2=Nc3ccccc3N(C(=O)c3ccc4ncccc4c3)C2C(=O)NC(C)(C)C)cc1 (stereo unspecified)	none (no result: Marburg entry inh, Lassa entry inh)
NC(=O)C1(N2CCCCC2)CCN(Cc2nc(-c3cccs3)no2)CC1	FMDV antiviral 35µM (no result: Vaccinia mCherry, VACV Venus inh, Marburg entry inh, Lassa entry inh)
CCOC(=O)C(C)N1C(=O)S/C(=C\c2ccc(-c3ccccc3C(=O)O)o2)C1=O (stereo unspecified)	none (no result: Vaccinia mCherry, VACV Venus inh, Marburg entry inh, Lassa entry inh)
O=C(Nc1ccc(N2CCN(C(=O)c3ccco3)CC2)c(Cl)c1)c1cc2ccccc2o1	Vaccinia mCherry 11µM, FMDV antiviral 8.9µM, HCMV antiviral -99, VACV Venus inh 16µM, Marburg entry inh inconclusive, Lassa entry inh inconclusive
S=C(NCC1CCCO1)N1CCN(c2ccccc2)CC1 (stereo unspecified)	Marburg entry inh inconclusive
O=C(Oc1ccccc1C(=O)Nc1ccccc1)c1ccccc1Br	Vaccinia mCherry inconclusive, HCMV antiviral -66, VACV Venus inh inconclusive
O=C(CCc1ccccc1)N1CCc2c([nH]c3ccccc23)C1c1ccc(Cl)cc1 (stereo unspecified)	HCMV antiviral -68.2, Lassa entry inh inconclusive (no result: Marburg entry inh)
COc1ccccc1NC(=O)Cn1c(SCC(=O)N(C)c2ccccc2)nc2ccccc21	Lassa entry inh inconclusive (no result: Marburg entry inh)
Cc1cccc2c1NC(=O)C21N2CCCC2C(C(=O)c2ccc3ccccc3c2)C12C(=O)Nc1ccccc12 (stereo unspecified)	none (no result: Vaccinia mCherry, HCMV antiviral, VACV Venus inh, Marburg entry inh, Lassa entry inh)
CCCNc1nc(Nc2ccc(C)cc2)nc(N2CCCC2)n1	Marburg entry inh 14.6µM (no result: Vaccinia mCherry, HCMV antiviral, VACV Venus inh)
CSc1ccc(C(=O)C2CCCN(C(=O)CCc3c(C)nn(C)c3C)C2)cc1 (stereo unspecified)	FMDV antiviral inconclusive, HCMV antiviral -63.3, Marburg entry inh inconclusive, Lassa entry inh inconclusive
CC(C)Nc1nc(NCCOc2ccccc2Cl)c2sc(-c3ccccc3)cc2n1	Vaccinia mCherry inconclusive, FMDV antiviral inconclusive, HCMV antiviral -101 (no result: Marburg entry inh, Lassa entry inh)
O=C(CCNC(=O)c1ccc([N+](=O)[O-])cc1)NCc1ccco1	HCMV antiviral -72 (no result: Vaccinia mCherry, VACV Venus inh, Marburg entry inh, Lassa entry inh)
COC(=O)c1ccc(-n2c(/C=C/c3cc(OC)c(OC)c(OC)c3)nc3cc(Cl)ccc3c2=O)cc1	Vaccinia mCherry inconclusive (no result: Marburg entry inh)
CCC(=O)Nc1ccc2nc(SCCOc3ccccc3)sc2c1	HCMV antiviral -62.6, Marburg entry inh inconclusive
Cc1cccc(C)c1NC(=O)CN(C)C(=O)c1ccc(-c2cccc(C(F)(F)F)c2)o1	Marburg entry inh inconclusive, Lassa entry inh 5.6µM
CCN(CC)c1ccc2cc(-c3nc4ccccc4[nH]3)c(=O)oc2c1	FMDV antiviral 4.47µM, Marburg entry inh inconclusive, Lassa entry inh inconclusive (no result: HCMV antiviral)
C[C@H](NC(=O)C[C@@H]1C[C@@H]2c3cc(NC(=O)C4CCC4)ccc3O[C@@H]2[C@@H](CO)O1)c1ccccc1	none (no result: Vaccinia mCherry, FMDV antiviral, VACV Venus inh, Marburg entry inh, Lassa entry inh)
